Results as given in the supplement of paper PMC10849652.
The full data set covers some 7,900 targets. This sample favours those with a hit. About 0.6% of all pairs of compound and target were hits. Unmarked numbers belong to inactive results.

Assays:
Experiment in all cases: log2 fold change, soluble protein after heating vs DMSO (PISA); higher = thermal stabilisation; K562 cells, 10 uM, 30 min; active = over 0.2 and 3.5 SD of the protein, either way, in both replicates (recomputed)
[1] = compound: COC1=CC=C(C=C1)CN2C=CC3=C2C=C(C=C3)C(=O)NO
How it was run: (§1)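 Aliquots of K562 cells (2×10^6 cells/mL) treated with 10 μM compound for 30 min were heated for 3 min over 48°C-58°C. After pooling and extraction in PBS with 0.5% NP-40 at 4°C, soluble protein from a 21,000xg, 90 min spin was quantified by TMTpro 16plex LC-MS/MS with channel sums equalised. Thermal stability is expressed against control samples, from duplicates, as a log2 fold change.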

filanesib = compound: CON(C)C(=O)N1N=C(c2cc(F)ccc2F)S[C@@]1(CCCN)c1ccccc1 [filanesib]
How it was run: as §1

zotarolimus = compound: CO[C@H]1C[C@@H]2CC[C@@H](C)[C@@](O)(O2)C(=O)C(=O)N2CCCC[C@H]2C(=O)O[C@H]([C@H](C)C[C@@H]2CC[C@H](n3cnnn3)[C@H](OC)C2)CC(=O)[C@H](C)/C=C(\C)[C@@H](O)[C@@H](OC)C(=O)[C@H](C)C[C@H](C)/C=C/C=C/C=C/1C [zotarolimus]
How it was run: as §1

idasanutlin = compound: COc1cc(C(=O)O)ccc1NC(=O)[C@@H]1N[C@@H](CC(C)(C)C)[C@](C#N)(c2ccc(Cl)cc2F)[C@H]1c1cccc(Cl)c1F [idasanutlin]
How it was run: as §1

alisertib = compound: COc1cc(Nc2ncc3c(n2)-c2ccc(Cl)cc2C(c2c(F)cccc2OC)=NC3)ccc1C(=O)O [alisertib]
How it was run: as §1

[2] = compound: COc1cc2nc(-c3cc(F)ccc3O)nc(N[C@@H]3CNC[C@H]3C(C)(C)O)c2cc1OC
How it was run: as §1

gefitinib = compound: COc1cc2ncnc(Nc3ccc(F)c(Cl)c3)c2cc1OCCCN1CCOCC1 [gefitinib]
How it was run: as §1

[3] = compound: COc1cccc2cc(-c3nc([C@H]4CC[C@H](C(=O)O)CC4)n4ncnc(N)c34)[nH]c12
How it was run: as §1

lapatinib = compound: CS(=O)(=O)CCNCc1ccc(-c2ccc3ncnc(Nc4ccc(OCc5cccc(F)c5)c(Cl)c4)c3c2)o1 [lapatinib]
How it was run: as §1

pictilisib = compound: CS(=O)(=O)N1CCN(Cc2cc3nc(-c4cccc5[nH]ncc45)nc(N4CCOCC4)c3s2)CC1 [pictilisib]
How it was run: as §1

[4] = compound: CS(=O)(=O)c1ccc(-c2cnc(N)c(C(=O)Nc3ccccc3)n2)cc1
How it was run: as §1

crizotinib = compound: C[C@@H](Oc1cc(-c2cnn(C3CCNCC3)c2)cnc1N)c1c(Cl)ccc(F)c1Cl [crizotinib]
How it was run: as §1

[5] = compound: C[C@@H]1COCCN1C2=NC(=NC(=C2)C3(CC3)S(=O)(=O)C)C4=C5C=CNC5=CC=C4
How it was run: as §1

[6] = compound: C[C@H](C1=CC=C(C=C1)C(=O)NC2=C3C=CNC3=NC=C2)N
How it was run: as §1

duvelisib = compound: C[C@H](Nc1ncnc2nc[nH]c12)c1cc2cccc(Cl)c2c(=O)n1-c1ccccc1 [duvelisib]
How it was run: as §1

gandotinib = compound: Cc1cc(Nc2cc(CN3CCOCC3)c3nc(C)c(Cc4ccc(Cl)cc4F)n3n2)n[nH]1 [gandotinib]
How it was run: as §1

tozasertib = compound: Cc1cc(Nc2cc(N3CCN(C)CC3)nc(Sc3ccc(NC(=O)C4CC4)cc3)n2)n[nH]1 [tozasertib]
How it was run: as §1

[7] = compound: Cc1cc(SCc2sc(-c3ccc(C(F)(F)F)cc3)nc2C)ccc1OCC(=O)O
How it was run: as §1

doramapimod = compound: Cc1ccc(-n2nc(C(C)(C)C)cc2NC(=O)Nc2ccc(OCCN3CCOCC3)c3ccccc23)cc1 [doramapimod]
How it was run: as §1

ispinesib = compound: Cc1ccc(C(=O)N(CCCN)[C@@H](c2nc3cc(Cl)ccc3c(=O)n2Cc2ccccc2)C(C)C)cc1 [ispinesib]
How it was run: as §1

CNTN4 (UniProt Q8IWV2)
Sequence of UniProt Q8IWV2 (Q8IWV2 whole entry, looked up): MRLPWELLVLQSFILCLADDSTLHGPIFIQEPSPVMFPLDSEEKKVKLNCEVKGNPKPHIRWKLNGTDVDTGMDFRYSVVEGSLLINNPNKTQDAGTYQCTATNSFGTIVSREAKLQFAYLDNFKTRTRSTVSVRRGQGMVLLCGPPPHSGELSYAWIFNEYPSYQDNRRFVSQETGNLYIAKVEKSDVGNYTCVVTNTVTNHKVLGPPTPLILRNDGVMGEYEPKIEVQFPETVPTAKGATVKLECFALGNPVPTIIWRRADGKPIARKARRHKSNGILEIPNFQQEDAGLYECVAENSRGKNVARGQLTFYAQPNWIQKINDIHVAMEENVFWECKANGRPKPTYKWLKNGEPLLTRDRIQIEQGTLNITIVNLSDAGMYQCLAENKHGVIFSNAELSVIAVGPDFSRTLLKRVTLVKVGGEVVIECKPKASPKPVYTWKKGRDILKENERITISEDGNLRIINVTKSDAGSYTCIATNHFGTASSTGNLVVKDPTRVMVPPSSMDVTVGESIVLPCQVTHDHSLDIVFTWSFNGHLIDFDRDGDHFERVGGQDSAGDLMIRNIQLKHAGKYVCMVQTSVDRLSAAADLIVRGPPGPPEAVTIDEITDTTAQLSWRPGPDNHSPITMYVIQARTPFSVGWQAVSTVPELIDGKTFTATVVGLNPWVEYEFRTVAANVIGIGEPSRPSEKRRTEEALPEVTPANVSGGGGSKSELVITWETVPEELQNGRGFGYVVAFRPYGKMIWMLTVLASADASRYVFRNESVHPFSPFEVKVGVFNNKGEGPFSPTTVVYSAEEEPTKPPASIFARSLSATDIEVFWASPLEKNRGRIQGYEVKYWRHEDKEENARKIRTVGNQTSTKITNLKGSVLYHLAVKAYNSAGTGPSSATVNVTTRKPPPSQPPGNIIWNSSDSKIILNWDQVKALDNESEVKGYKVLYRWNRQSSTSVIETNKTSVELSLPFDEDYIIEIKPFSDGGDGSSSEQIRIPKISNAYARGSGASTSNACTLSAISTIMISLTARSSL
log2 fold change [1]: 0.1
log2 fold change (filanesib): 0
log2 fold change (zotarolimus): 0.017
log2 fold change (idasanutlin): -0.148
log2 fold change (alisertib): -0.399
log2 fold change [2]: 0.341
log2 fold change (gefitinib): -0.039
log2 fold change [3]: -0.169
log2 fold change (lapatinib): -0.047
log2 fold change (pictilisib): 0.222
log2 fold change [4]: -0.03
log2 fold change (crizotinib): 0.064
log2 fold change [5]: 0.148
log2 fold change [6]: -0.099
log2 fold change (duvelisib): 0.102
log2 fold change (gandotinib): 0.144
log2 fold change (tozasertib): -0.051
log2 fold change [7]: -0.087
log2 fold change (doramapimod): -0.095
log2 fold change (ispinesib): -0.046

COQ9 (UniProt O75208)
log2 fold change [1]: 0.02
log2 fold change (filanesib): -0.113
log2 fold change (zotarolimus): -0.017
log2 fold change (idasanutlin): 0.166
log2 fold change (alisertib): -0.038
log2 fold change [2]: -0.013
log2 fold change (gefitinib): 0.025
log2 fold change [3]: 0.045
log2 fold change (lapatinib): 0.043
log2 fold change (pictilisib): -0.041
log2 fold change [4]: 0.02
log2 fold change (crizotinib): -0.067
log2 fold change [5]: 0.03
log2 fold change [6]: -0.064
log2 fold change (duvelisib): -0.043
log2 fold change (gandotinib): -0.029
log2 fold change (tozasertib): 0.009
log2 fold change [7]: 0.032
log2 fold change (doramapimod): -0.079
log2 fold change (ispinesib): -0.055

CHST10 (UniProt O43529)
Sequence of UniProt O43529 (O43529 whole entry, looked up): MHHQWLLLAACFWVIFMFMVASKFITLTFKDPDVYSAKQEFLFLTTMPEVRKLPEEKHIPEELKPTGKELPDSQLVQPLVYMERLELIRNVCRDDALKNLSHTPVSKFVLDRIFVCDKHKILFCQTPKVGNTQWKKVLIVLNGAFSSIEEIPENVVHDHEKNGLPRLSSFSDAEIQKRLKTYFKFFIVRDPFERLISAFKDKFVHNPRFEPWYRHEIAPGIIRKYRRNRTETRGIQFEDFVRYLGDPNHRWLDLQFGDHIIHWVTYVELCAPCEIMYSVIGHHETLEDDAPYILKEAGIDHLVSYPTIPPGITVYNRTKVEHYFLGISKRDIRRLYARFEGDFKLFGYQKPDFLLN
log2 fold change [1]: -0.11
log2 fold change (filanesib): 0.021
log2 fold change (zotarolimus): 0.088
log2 fold change (idasanutlin): 0.062
log2 fold change (alisertib): -0.014
log2 fold change [2]: -0.073
log2 fold change (gefitinib): -0.071
log2 fold change [3]: 0.088
log2 fold change (lapatinib): 0.058
log2 fold change (pictilisib): 0.027
log2 fold change [4]: 0.235
log2 fold change (crizotinib): -0.206
log2 fold change [5]: 0.014
log2 fold change [6]: 0.009
log2 fold change (gandotinib): 0.087
log2 fold change (tozasertib): -0.037
log2 fold change (doramapimod): 0.015
log2 fold change (ispinesib): -0.009

CDKN1B (UniProt P46527)
log2 fold change [1]: 0.085
log2 fold change (filanesib): -0.02
log2 fold change (zotarolimus): -0.007
log2 fold change (idasanutlin): -0.033
log2 fold change (alisertib): 0.068
log2 fold change [2]: 0.104
log2 fold change (gefitinib): 0.124
log2 fold change [3]: -0.076
log2 fold change (lapatinib): -0.03
log2 fold change (pictilisib): -0.02
log2 fold change [4]: -0.017
log2 fold change (crizotinib): -0.018
log2 fold change [5]: -0.295
log2 fold change [6]: -0.065
log2 fold change (duvelisib): 0.059
log2 fold change (gandotinib): 0.077
log2 fold change [7]: -0.06
log2 fold change (doramapimod): -0.071
log2 fold change (ispinesib): -0.01

CLUH, A0A494C0R8
log2 fold change [1]: 0.131
log2 fold change (filanesib): 0.168
log2 fold change (zotarolimus): -0.065
log2 fold change (idasanutlin): 0.027
log2 fold change (alisertib): 0.007
log2 fold change [2]: -0.024
log2 fold change (gefitinib): 0.078
log2 fold change [3]: -0.227
log2 fold change (lapatinib): -0.011
log2 fold change [4]: 0.055
log2 fold change (crizotinib): -0.575 (active)
log2 fold change [5]: 0.205
log2 fold change [6]: 0.037
log2 fold change (duvelisib): 0.646 (active)
log2 fold change (gandotinib): -0.214
log2 fold change (tozasertib): -0.11
log2 fold change [7]: -0.031
log2 fold change (doramapimod): 0.113
log2 fold change (ispinesib): -0.028

CCDC9 (UniProt Q9Y3X0)
Sequence of UniProt Q9Y3X0 (Q9Y3X0 whole entry, looked up): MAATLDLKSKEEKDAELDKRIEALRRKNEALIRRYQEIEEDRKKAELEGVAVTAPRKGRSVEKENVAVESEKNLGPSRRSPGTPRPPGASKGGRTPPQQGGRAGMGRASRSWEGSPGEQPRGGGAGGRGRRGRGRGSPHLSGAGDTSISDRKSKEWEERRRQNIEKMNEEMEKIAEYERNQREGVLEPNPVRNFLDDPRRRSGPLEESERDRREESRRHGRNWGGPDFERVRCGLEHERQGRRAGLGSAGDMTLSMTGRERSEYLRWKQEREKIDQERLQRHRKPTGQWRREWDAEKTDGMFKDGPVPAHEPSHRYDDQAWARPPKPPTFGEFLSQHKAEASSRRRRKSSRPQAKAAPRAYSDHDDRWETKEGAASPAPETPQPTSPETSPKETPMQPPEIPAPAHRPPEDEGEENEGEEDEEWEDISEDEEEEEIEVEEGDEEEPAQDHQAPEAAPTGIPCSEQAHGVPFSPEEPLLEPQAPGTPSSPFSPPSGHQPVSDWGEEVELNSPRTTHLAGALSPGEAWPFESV
log2 fold change [1]: 0.057
log2 fold change (filanesib): 0.021
log2 fold change (zotarolimus): -0.11
log2 fold change (idasanutlin): 0.018
log2 fold change (alisertib): -0.035
log2 fold change [2]: 0.02
log2 fold change (gefitinib): -0.078
log2 fold change [3]: -0.021
log2 fold change (lapatinib): 0.003
log2 fold change (pictilisib): -0.015
log2 fold change [4]: -0.046
log2 fold change (crizotinib): 0.016
log2 fold change [5]: -0.063
log2 fold change [6]: 0.105
log2 fold change (duvelisib): -0.04
log2 fold change (gandotinib): 0.194
log2 fold change (tozasertib): -0.083
log2 fold change [7]: -0.012
log2 fold change (doramapimod): -0.008
log2 fold change (ispinesib): -0.215

CCAR1 (UniProt Q8IX12)
Sequence of UniProt Q8IX12 (Q8IX12 whole entry, looked up): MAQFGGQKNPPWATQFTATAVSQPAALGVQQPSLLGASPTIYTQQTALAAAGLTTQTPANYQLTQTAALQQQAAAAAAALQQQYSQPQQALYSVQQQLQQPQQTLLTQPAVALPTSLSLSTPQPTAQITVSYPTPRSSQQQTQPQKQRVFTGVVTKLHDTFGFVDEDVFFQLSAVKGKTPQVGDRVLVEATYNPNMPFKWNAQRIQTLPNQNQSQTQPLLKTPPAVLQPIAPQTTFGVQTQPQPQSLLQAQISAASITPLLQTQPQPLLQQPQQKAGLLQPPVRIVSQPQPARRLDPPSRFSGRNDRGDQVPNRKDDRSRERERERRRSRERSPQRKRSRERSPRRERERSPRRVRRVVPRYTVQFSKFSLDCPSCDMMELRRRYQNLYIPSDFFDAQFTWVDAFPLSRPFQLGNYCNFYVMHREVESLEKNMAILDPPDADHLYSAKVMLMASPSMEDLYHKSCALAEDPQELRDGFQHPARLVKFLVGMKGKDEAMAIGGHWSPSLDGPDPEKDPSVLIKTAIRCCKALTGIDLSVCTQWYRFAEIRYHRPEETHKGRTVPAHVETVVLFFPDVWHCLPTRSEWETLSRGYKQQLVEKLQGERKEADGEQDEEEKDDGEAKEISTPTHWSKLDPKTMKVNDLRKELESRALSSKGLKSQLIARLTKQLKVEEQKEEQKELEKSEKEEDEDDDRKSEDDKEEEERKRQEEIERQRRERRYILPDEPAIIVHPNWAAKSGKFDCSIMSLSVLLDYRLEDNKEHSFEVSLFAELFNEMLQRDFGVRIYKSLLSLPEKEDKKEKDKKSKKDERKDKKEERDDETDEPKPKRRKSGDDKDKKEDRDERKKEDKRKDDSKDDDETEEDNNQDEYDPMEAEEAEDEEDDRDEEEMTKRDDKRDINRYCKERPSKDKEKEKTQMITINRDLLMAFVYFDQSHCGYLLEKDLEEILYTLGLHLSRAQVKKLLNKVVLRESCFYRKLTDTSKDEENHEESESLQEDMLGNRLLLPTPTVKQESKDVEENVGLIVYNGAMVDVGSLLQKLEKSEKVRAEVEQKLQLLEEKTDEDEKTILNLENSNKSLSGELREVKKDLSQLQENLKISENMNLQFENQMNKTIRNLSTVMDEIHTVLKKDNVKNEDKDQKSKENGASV
log2 fold change [1]: 0.018
log2 fold change (filanesib): -0.105
log2 fold change (zotarolimus): 0.011
log2 fold change (idasanutlin): -0.041
log2 fold change (alisertib): -0.056
log2 fold change [2]: -0.02
log2 fold change (gefitinib): 0.027
log2 fold change [3]: 0.014
log2 fold change (lapatinib): 0.003
log2 fold change (pictilisib): -0.072
log2 fold change [4]: 0.004
log2 fold change (crizotinib): -0.238
log2 fold change [5]: 0.034
log2 fold change [6]: -0.016
log2 fold change (duvelisib): 0.012
log2 fold change (gandotinib): -0.263 (active)
log2 fold change (tozasertib): -0.063
log2 fold change [7]: 0.067
log2 fold change (doramapimod): -0.03
log2 fold change (ispinesib): -0.102

CNOT1 (UniProt A5YKK6)
log2 fold change [1]: 0.002
log2 fold change (filanesib): -0.019
log2 fold change (zotarolimus): 0.02
log2 fold change (idasanutlin): -0.032
log2 fold change (alisertib): -0.022
log2 fold change [2]: 0.053
log2 fold change (gefitinib): -0.021
log2 fold change [3]: -0.031
log2 fold change (lapatinib): 0.02
log2 fold change (pictilisib): -0.046
log2 fold change [4]: 0.006
log2 fold change (crizotinib): -0.087
log2 fold change [5]: -0.034
log2 fold change [6]: 0.033
log2 fold change (duvelisib): 0.013
log2 fold change (gandotinib): -0.043
log2 fold change (tozasertib): 0.045
log2 fold change [7]: 0.076
log2 fold change (doramapimod): -0.025
log2 fold change (ispinesib): -0.038

CBR1 (UniProt P16152)
Sequence of UniProt P16152 (P16152 whole entry, looked up): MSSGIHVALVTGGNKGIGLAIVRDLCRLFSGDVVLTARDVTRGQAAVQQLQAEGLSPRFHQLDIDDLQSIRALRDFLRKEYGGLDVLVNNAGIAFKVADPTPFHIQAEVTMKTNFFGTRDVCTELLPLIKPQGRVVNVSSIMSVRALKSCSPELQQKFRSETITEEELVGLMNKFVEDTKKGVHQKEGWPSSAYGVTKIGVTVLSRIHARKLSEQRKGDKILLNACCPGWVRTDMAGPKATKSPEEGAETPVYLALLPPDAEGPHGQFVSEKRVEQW
log2 fold change [1]: 0
log2 fold change (filanesib): -0.024
log2 fold change (zotarolimus): 0.071
log2 fold change (idasanutlin): -0.074
log2 fold change (alisertib): -0.036
log2 fold change [2]: 0.001
log2 fold change (gefitinib): -0.004
log2 fold change [3]: 0.028
log2 fold change (lapatinib): 0.037
log2 fold change (pictilisib): -0.035
log2 fold change [4]: 0.006
log2 fold change (crizotinib): 0.048
log2 fold change [5]: 0.052
log2 fold change [6]: -0.163
log2 fold change (duvelisib): 0.038
log2 fold change (gandotinib): 0.034
log2 fold change (tozasertib): -0.025
log2 fold change [7]: -0.024
log2 fold change (doramapimod): 0.003
log2 fold change (ispinesib): 0.194

CDK1 (UniProt P06493)
Sequence of UniProt P06493 (P06493 whole entry, looked up): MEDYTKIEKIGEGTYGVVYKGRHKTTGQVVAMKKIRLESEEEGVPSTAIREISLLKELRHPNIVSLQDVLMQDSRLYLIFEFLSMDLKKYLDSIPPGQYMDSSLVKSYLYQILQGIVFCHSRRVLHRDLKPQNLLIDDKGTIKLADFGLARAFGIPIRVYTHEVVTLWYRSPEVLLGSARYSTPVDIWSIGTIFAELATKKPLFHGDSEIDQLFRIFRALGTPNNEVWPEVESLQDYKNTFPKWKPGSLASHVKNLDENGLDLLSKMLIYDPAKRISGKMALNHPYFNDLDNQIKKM
log2 fold change [1]: 0.04
log2 fold change (filanesib): 0.024
log2 fold change (zotarolimus): 0.007
log2 fold change (idasanutlin): 0.02
log2 fold change (alisertib): -0.083
log2 fold change [2]: -0.036
log2 fold change (gefitinib): 0.009
log2 fold change [3]: 0.017
log2 fold change (lapatinib): 0.008
log2 fold change (pictilisib): -0.002
log2 fold change [4]: 0.005
log2 fold change (crizotinib): -0.128
log2 fold change [5]: -0.005
log2 fold change [6]: -0.019
log2 fold change (duvelisib): 0.021
log2 fold change (gandotinib): -0.171
log2 fold change (tozasertib): -0.057
log2 fold change [7]: 0
log2 fold change (doramapimod): -0.031
log2 fold change (ispinesib): 0.033

CHP1 (UniProt Q99653)
Sequence of UniProt Q99653 (Q99653 whole entry, looked up): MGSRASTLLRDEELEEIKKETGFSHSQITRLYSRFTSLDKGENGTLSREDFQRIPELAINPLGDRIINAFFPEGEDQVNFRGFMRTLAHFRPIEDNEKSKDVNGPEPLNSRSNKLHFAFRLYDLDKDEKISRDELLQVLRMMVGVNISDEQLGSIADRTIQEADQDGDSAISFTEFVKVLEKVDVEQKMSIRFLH
log2 fold change [1]: 0.039
log2 fold change (filanesib): -0.044
log2 fold change (zotarolimus): 0.058
log2 fold change (idasanutlin): -0.084
log2 fold change (alisertib): -0.144
log2 fold change [2]: 0.129
log2 fold change (gefitinib): 0.026
log2 fold change [3]: -0.02
log2 fold change (lapatinib): -0.054
log2 fold change (pictilisib): 0.053
log2 fold change [4]: 0.025
log2 fold change (crizotinib): 0.109
log2 fold change [5]: -0.061
log2 fold change [6]: -0.027
log2 fold change (duvelisib): 0.044
log2 fold change (gandotinib): 0.022
log2 fold change (tozasertib): 0.075
log2 fold change [7]: -0.026
log2 fold change (doramapimod): -0.021
log2 fold change (ispinesib): 0.25

CHAF1A (UniProt Q13111)
Sequence of UniProt Q13111 (Q13111 whole entry, looked up): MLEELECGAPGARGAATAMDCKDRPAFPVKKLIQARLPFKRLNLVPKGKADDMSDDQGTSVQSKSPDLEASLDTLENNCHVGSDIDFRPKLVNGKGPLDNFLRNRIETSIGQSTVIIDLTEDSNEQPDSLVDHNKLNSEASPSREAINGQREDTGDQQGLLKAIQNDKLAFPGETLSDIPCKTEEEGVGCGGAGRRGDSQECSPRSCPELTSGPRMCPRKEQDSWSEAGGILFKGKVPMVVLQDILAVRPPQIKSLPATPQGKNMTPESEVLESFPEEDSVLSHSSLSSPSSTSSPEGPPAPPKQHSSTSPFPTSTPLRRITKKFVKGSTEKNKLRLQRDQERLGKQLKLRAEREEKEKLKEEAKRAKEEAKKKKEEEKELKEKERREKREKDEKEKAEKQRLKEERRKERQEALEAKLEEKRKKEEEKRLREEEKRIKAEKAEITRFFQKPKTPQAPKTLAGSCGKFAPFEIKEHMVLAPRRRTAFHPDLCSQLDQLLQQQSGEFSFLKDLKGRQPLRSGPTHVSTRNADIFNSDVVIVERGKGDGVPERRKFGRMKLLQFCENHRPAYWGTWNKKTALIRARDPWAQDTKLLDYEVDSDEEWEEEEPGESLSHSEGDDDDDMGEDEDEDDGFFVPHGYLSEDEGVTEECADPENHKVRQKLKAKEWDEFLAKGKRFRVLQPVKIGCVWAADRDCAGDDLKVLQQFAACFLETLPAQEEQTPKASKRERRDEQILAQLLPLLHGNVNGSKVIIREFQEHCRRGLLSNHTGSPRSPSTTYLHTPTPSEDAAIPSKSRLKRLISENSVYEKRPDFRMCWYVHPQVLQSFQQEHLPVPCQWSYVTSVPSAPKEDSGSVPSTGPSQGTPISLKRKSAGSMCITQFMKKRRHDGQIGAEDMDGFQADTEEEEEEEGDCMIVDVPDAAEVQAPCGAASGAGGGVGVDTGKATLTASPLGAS
log2 fold change [1]: -0.149
log2 fold change (filanesib): 0.143
log2 fold change (zotarolimus): -0.145
log2 fold change (idasanutlin): 0.05
log2 fold change (alisertib): 0
log2 fold change [2]: 0.007
log2 fold change (gefitinib): 0.169
log2 fold change [3]: 0.004
log2 fold change (lapatinib): 0.169
log2 fold change (pictilisib): 0.031
log2 fold change [4]: -0.015
log2 fold change (crizotinib): 0.058
log2 fold change [5]: -0.058
log2 fold change [6]: 0.15
log2 fold change (duvelisib): 0.051
log2 fold change (gandotinib): -0.035
log2 fold change [7]: -0.04
log2 fold change (doramapimod): 0.025
log2 fold change (ispinesib): -0.098

COX6B1 (UniProt P14854)
Sequence of UniProt P14854 (P14854 whole entry, looked up): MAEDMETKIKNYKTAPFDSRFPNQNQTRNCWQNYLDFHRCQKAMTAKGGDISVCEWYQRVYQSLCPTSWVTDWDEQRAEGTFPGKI
log2 fold change [1]: -0.08
log2 fold change (filanesib): 0.003
log2 fold change (zotarolimus): 0.012
log2 fold change (idasanutlin): 0
log2 fold change (alisertib): 0.007
log2 fold change [2]: 0.045
log2 fold change (gefitinib): 0.036
log2 fold change [3]: 0.019
log2 fold change (lapatinib): -0.026
log2 fold change (pictilisib): 0.002
log2 fold change [4]: -0.001
log2 fold change (crizotinib): 0.184
log2 fold change [5]: 0.195
log2 fold change [6]: 0
log2 fold change (duvelisib): 0.163
log2 fold change (gandotinib): -0.027
log2 fold change (tozasertib): 0.105
log2 fold change [7]: 0
log2 fold change (doramapimod): -0.06
log2 fold change (ispinesib): 0.226
